Our source for the Potency, activity, negative = inhibition and activity change, negative = cytotoxicity values is PubChem BioAssay (Tox21).

Results filed as inconclusive are left out. Where a call stands in place of a potency, no number is given. Activity calls are given as the source filed them. Unless noted, calls come from the whole dose curve; as a rule, active = well fitted cell-killing curve with a large enough effect in the repeat runs; inconclusive = weak or mixed curves, or effect the other way; inactive = flat fitted curve, though single readings scatter.

In the first assay the target is Estrogen receptor beta (Homo sapiens) (UniProt Q92731). The assay can be described thus: qHTS assay to identify small molecule antagonists of the estrogen receptor beta (ER-beta) signaling pathway (AID 1259378; active = well fitted inhibition curve with a large enough effect in the signal ratio in the repeat runs, not every such curve was filed as active; the % refers to the signal ratio; note: potency is the fitted concentration of half-maximal effect). To be noted: ER-beta-UAS-bla HEK293T, beta-lactamase FRET ratio, 16 h; series mostly up to 92.4 µM. An outline of the steps: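 ER-beta-UAS-bla HEK293T (GripTite) cells in 2% charcoal-stripped FBS medium were preincubated 6 hr at 37C, dosed with compound, then stimulated with 1 nM E2 (final) for 16 hr; beta-lactamase reporter read by B/G FRET fluorescence after 2 hr substrate loading.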
Sequence of Estrogen receptor beta (Homo sapiens) (Q92731 whole entry, looked up): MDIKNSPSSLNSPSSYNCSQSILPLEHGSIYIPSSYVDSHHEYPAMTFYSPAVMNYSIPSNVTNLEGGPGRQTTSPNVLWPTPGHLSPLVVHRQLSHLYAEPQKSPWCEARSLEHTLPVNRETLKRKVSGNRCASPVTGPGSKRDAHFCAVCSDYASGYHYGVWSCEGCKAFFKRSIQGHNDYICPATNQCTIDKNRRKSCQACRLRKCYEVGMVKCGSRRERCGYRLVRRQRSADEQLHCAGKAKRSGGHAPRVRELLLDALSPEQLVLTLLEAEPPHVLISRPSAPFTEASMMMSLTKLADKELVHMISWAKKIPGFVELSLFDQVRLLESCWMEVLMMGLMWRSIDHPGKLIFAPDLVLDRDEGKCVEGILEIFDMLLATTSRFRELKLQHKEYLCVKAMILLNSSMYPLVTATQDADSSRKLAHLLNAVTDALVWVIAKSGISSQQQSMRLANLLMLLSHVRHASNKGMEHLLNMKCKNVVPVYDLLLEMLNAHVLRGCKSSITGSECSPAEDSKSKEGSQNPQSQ
Take `CCCCCCCC(=O)OC`: the Potency entry was “inactive”.
On to `CCN(CC)CCCC(C)Nc1ccnc2cc(Cl)ccc12` (stereo not drawn), for which the activity, negative = inhibition is -11.4% [at 8.39 µM] (inactive).
As for `CC1=C(C)S(=O)(=O)CCS1(=O)=O`, the Potency result is “inactive”.
Take `CCCCC(CC)CO` (stereo not drawn): the Potency result was “inactive”.
Turning to `Cc1ccc(N(C)C)cc1`, the Potency entry is “inactive”.
For `Cc1cnc(C(=O)NCCc2ccc(S(=O)(=O)NC(=O)NC3CCCCC3)cc2)cn1`, the Potency entry is “inactive”.
As for `O=C1CCC(N2C(=O)c3ccccc3C2=O)C(=O)N1` (stereo not drawn), the Potency result is “inactive”.
Turning to `Cc1cccnc1`, the Potency result is “inactive”.
On to `OCCOCCN1CCN(C2=Nc3ccccc3Sc3ccccc32)CC1`, for which the Potency entry was “inactive”.
The same measure, in the same setting: with `O=[N+]([O-])c1ccc(/C=C/c2ccc([N+](=O)[O-])cc2S(=O)(=O)O)c(S(=O)(=O)O)c1` the entry was “inactive”; with `Cc1cccc(O)c1`, “inactive”.
In the case of `CCCCCC(N)=O`, the Potency entry is “inactive”.
On to `O=P(OC(CCl)CCl)(OC(CCl)CCl)OC(CCl)CCl`, for which the Potency was 54.5 µM (active).
Take `C=C(C)C(=O)Nc1ccc(Cl)c(Cl)c1`: the Potency result was “inactive”.

System in a further assay: not listed separately
Description: qHTS assay to identify small molecule agonists of the androgen receptor (AR) signaling pathway in the presence of an antagonist - cell viability counter screen (AID 1259379).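 Note: MDA-kb2 human breast cancer cells carrying an MMTV luciferase reporter; nearly all actives have a fitted effect of over 25% in size.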 The following applies: MDA-kb2 viability, CellTiter-Fluor, 16 h; series mostly up to 92.4 µM. An outline of the steps: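 MDA-kb2 cells (MMTV-luciferase, AR/GR), 3,000/well, 5 h attachment, then 3.0 µM nilutamide (final) and compounds at 15 concentrations. Viability by CellTiter-Fluor fluorescence after 16 h at 37 °C, 0% CO2, in the reporter wells.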
(In qHTS, concentration-response curves come from the screen itself.)
As for `CCCCCCCC(=O)OC`, the Potency result is “inactive”.
Turning to `CCN(CC)CCCC(C)Nc1ccnc2cc(Cl)ccc12` (stereo not drawn), the activity change, negative = cytotoxicity was -10.8% [at 8.39 µM] (inactive).
For the molecule `CC1=C(C)S(=O)(=O)CCS1(=O)=O`, the Potency result is “inactive”.
On to `OCC(CO)(CBr)CBr`, for which the Potency entry was “inactive”.
On to `CN(C)CCC(c1ccc(Cl)cc1)c1ccccn1` (stereo not drawn), for which the Potency result was “inactive”.
Still for that read-out and setting: with `CN(C)CCCN` the entry was “inactive”; with `C=C(C)C(=O)OCCOCCOCCOC(=O)C(=C)C`, “inactive”.
The same measure, in the same setting: the entry for `CCCCC(CC)CO` (stereo not drawn) is “inactive”; for `Cc1ccc(N(C)C)cc1` it is “inactive”; for `O=C(O)c1cc(C(=O)O)cc(S(=O)(=O)O)c1` it is “inactive”.
Regarding `O=C(O)c1ccc(C(=O)O)cc1`, the Potency result is “inactive”.
Regarding `CCCCCCCCCCCCOCCO`, the Potency result is “inactive”.
Regarding `CC(O)COCC(C)O` (stereo not drawn), the Potency entry is “inactive”.
Consider `C[C@H]1C[C@H]2[C@@H]3CCC4=CC(=O)C=C[C@]4(C)[C@@]3(F)[C@@H](O)C[C@]2(C)[C@@]1(O)C(=O)CO`, for which the Potency entry is “inactive”.
For `CCOC(=O)NNc1nncc2ccccc12`, the Potency result was “inactive”.
For the molecule `COc1ccc(Nc2ccccc2)c(C)c1`, the Potency entry was “inactive”.
Take `O=S(=O)(O)c1ccc2ccccc2c1`: the Potency entry was “inactive”.
`Cc1cnc(C(=O)NCCc2ccc(S(=O)(=O)NC(=O)NC3CCCCC3)cc2)cn1`: the Potency result was “inactive”.
For the molecule `O=C1CCC(N2C(=O)c3ccccc3C2=O)C(=O)N1` (stereo not drawn), the Potency entry was “inactive”.
In the case of `Cc1cccnc1`, the Potency result was “inactive”.
In the case of `OCCOCCN1CCN(C2=Nc3ccccc3Sc3ccccc32)CC1`, the Potency entry was “inactive”.
Turning to `CC[C@H](C)C(=O)O[C@H]1C[C@@H](C)C=C2C=C[C@H](C)[C@H](CC[C@@H]3C[C@@H](O)CC(=O)O3)[C@H]21`, the Potency result is “inactive”.
Consider `CCCCCOC(C)=O`, for which the Potency entry is “inactive”.
On the same count and under the same terms, with `O=[N+]([O-])c1ccc(/C=C/c2ccc([N+](=O)[O-])cc2S(=O)(=O)O)c(S(=O)(=O)O)c1` the entry was “inactive”; with `Cc1cccc(O)c1`, “inactive”.
Consider `CCCCCC(N)=O`, for which the Potency entry is “inactive”.
For `Cc1ccc(S(N)(=O)=O)cc1`, the Potency entry was “inactive”.
With `COS(C)(=O)=O`, the Potency result was “inactive”.
Consider `CCCC(C)=O`, for which the Potency result was “inactive”.
The same measure, in the same setting: the entry for `OCc1cccnc1` is “inactive”; for `C=CCOC(=O)c1ccccc1C(=O)OCC=C` it is “inactive”; for `CCCSc1ccc2nc(NC(=O)OC)[nH]c2c1` it is “inactive”.
In the case of `O=P(OC(CCl)CCl)(OC(CCl)CCl)OC(CCl)CCl`, the Potency entry was “inactive”.
In the case of `COc1ccc2cc([C@H](C)C(=O)O)ccc2c1`, the Potency entry is “inactive”.
As for `O=C(O)[C@H](O)[C@@H](O)[C@H](O)[C@H](O)CO`, the Potency result was “inactive”.
Turning to `Cc1cc(C)c(C)cc1C`, the Potency result is “inactive”.
In the case of `CCCCOC(=O)COc1ccc(Cl)cc1Cl`, the Potency result is “inactive”.
As to `C[C@H]1C[C@@H]2[C@H]([C@@H](O)C[C@@]3(C)[C@H]2CC[C@]3(O)C(=O)CO)[C@@]2(C)C=CC(=O)C=C12`, the Potency entry is “inactive”.
The same measure, in the same setting: with `C=C(C)C(=O)Nc1ccc(Cl)c(Cl)c1` the entry was “inactive”.
